Measurements from the supplement of paper PMC13380429.
Unmarked numbers belong to inactive results.

Tested on: Vero E6 infected with SARS-CoV-2
Assay: inhibition of SARS-CoV-2 cytopathic effect; higher = more antiviral protection, active = above 15
Details: 48 h

SMILES	inhibition of SARS-CoV-2 cytopathic effect (1 nM) [%]	inhibition of SARS-CoV-2 cytopathic effect (8.33 nM) [%]	inhibition of SARS-CoV-2 cytopathic effect (100 nM) [%]	inhibition of SARS-CoV-2 cytopathic effect (833.33 nM) [%]	inhibition of SARS-CoV-2 cytopathic effect (10000 nM)
CC(C)N(CCCCOCC(=O)NS(C)(=O)=O)c1cnc(-c2ccccc2)c(-c2ccccc2)n1 [selexipag]	-0.52	-1.02	-0.43	-0.43	-1.53%
CN[C@H](C(=O)N[C@H](C(=O)N(C)[C@H](/C=C(\C)C(=O)O)C(C)C)C(C)(C)C)C(C)(C)c1ccccc1 [taltobulin]	-0.53	-1.55	-0.97	-1.63	-1.03%
N#CSc1cc(SC#N)c(N)nc1N	-1.78	0.62	3.56	0.7	11.2%
Cc1cc(O)c2c(=O)c3c(O)cc(O)c4c5c(O)cc(O)c6c(=O)c7c(O)cc(C)c8c1c2c(c34)c(c78)c65 [hypericin]	3.48	-1.72	-6.89	-0.08	-4.81%
COC(=O)C1=C(C)NC(C)=C(C(=O)OCCN2CCN(C(c3ccccc3)c3ccccc3)CC2)C1c1cccc([N+](=O)[O-])c1 (stereo not given) [manidipine]	1.55	1.19	-0.02	1.16	-7.15%
CCOc1ccc(NC(=S)N2CCC(C(O)(c3ccccc3)c3ccccc3)CC2)cc1	-2.59	-1.73	-2.48	-3.52	-4.05%
CNC(=N)NC(=O)Nc1c(C)cccc1C [lidamidine]	0.93	2.74	3.39	3.62	-2.49%
Cc1c(O)c(=O)ccn1C [deferiprone]	0.05	0.64	1.45	3.35	0.91%
CC(=O)Nc1ccc(C(=O)NC(C)(C)C)cc1	-4.86	-3.67	-1.32	-3.41	-0.2%
OC[C@H]1O[C@H](O[C@H]2O[C@H](CO)[C@@H](O)[C@H](O)[C@H]2O)[C@H](O)[C@@H](O)[C@@H]1O [cabaletta]	1.34	3.4	5.33	3.33	0.76%
COc1ccccc1CN[C@H]1CCCN[C@H]1c1ccccc1	-0.59	-1.96	2.38	-1.82	-3.19%
CN[C@@H]1[C@H](O)[C@H](NC)[C@H]2O[C@@]3(O)C(=O)C[C@@H](C)O[C@H]3O[C@@H]2[C@H]1O [spectinomycin]	1.83	2	1.36	4.54	3.59%
CO[C@@H]1[C@@H](OC(N)=O)[C@@H](O)[C@H](Oc2ccc3c(O)c(NC(=O)c4ccc(O)c(CC=C(C)C)c4)c(=O)oc3c2C)OC1(C)C [novobiocin]	-2.55	-2.69	2.34	0.52	0.14%
Cc1ccccc1-n1c(Cn2ncc3c(N)ncnc32)nc2cccc(C)c2c1=O	-1.01	0.63	0.62	-3.58	54.3% (active)
OCCn1cc(-c2cnc3nnn(Cc4ccc5ncccc5c4)c3n2)cn1	1.37	2	1.01	2.71	2.26%
COc1ccccc1N1CCN(CCN(C(=O)C2CCCCC2)c2ccccn2)CC1	-3.64	-4.61	-0.56	3.47	-0.29%
Cc1c(N(C)CS(=O)(=O)O)c(=O)n(-c2ccccc2)n1C [metamizole]	5.03	0.47	-1.36	-3.82	0.29%
O=C(O)c1cc(O)c2c(c1)C(=O)c1cccc(O)c1C2=O [rhein]	-0.32	-0.35	-3.51	-0.03	-2.1%
C[C@@H]1CCN(C(=O)CC#N)C[C@@H]1N(C)c1ncnc2[nH]ccc12	-0.74	0.22	-0.47	-2.11	-0.5%
CS(=O)(=O)c1ccc([C@@H](O)[C@@H](CF)NC(=O)C(Cl)Cl)cc1 [florfenicol]	-5.27	-3.73	-3.16	0.63	-0.52%
COc1ccc(C(CN(C)C)C2(O)CCCCC2)cc1 (stereo not given) [venlafaxine]	0.56	0.96	1.86	-0.35	-0.29%
CN(CCOc1ccc(NS(C)(=O)=O)cc1)CCc1ccc(NS(C)(=O)=O)cc1 [dofetilide]	-2.98	-1.43	-1.55	-0.28	-0.36%
CC(C)[C@@H](C)/C=C/[C@@H](C)[C@H]1CC[C@H]2/C(=C/C=C3\C[C@@H](O)CC[C@@H]3C)CCC[C@]12C [dihydrotachysterol]	-0.76	0.52	-1.39	-0.26	-0.14%
CCC(=O)O[C@]1(C(=O)CO)CC[C@H]2[C@@H]3CCC4=CC(=O)CC[C@]4(C)[C@H]3CC[C@@]21C	0.99	0.06	-0.33	1.21	2.45%
NCCCCN [putrescine]	2.4	3.44	-0.12	4.47	0.82%
